The record followed here is PubChem BioAssay (EPA / NIEHS).

Active and inactive are the calls of the source. Rule for the calls: active = hit-call score of the fitted dose curve at least 0.9, where 1 is the maximum; inactive = score below 0.9.

Read-out in the assay: Tissue Factor, F3 (gene 2152)
Nature of the assay: BSK_LPS_TissueFactor: BioMAP Diversity Plus: LPS Assay for Tissue Factor Biomarker Activity (AID 2283084). To be noted: primary human HUVEC with PBMC; actives raise or lower the signal. A digest of the protocol: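 Human umbilical vein endothelial cells co-cultured with PBMC were dosed with compound. Cell-surface CD142 was measured by ELISA 24 h later. Activity was fitted bidirectionally against DMSO, with SRB total-protein staining in parallel cultures for cytotoxicity.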
As for `CCCCN1C(=O)[C@@H]([C@H](O)C2CCCCC2)NC(=O)C12CCN(Cc1ccc(Oc3ccc(C(=O)O)cc3)cc1)CC2`, the result was inactive.
The same measure, in the same setting: with `C[Si](C)(C)C(F)(F)C(F)(F)C(F)(F)F` the entry was “inactive”; with `OCc1c[nH]c2ccccc12`, “inactive”; with `C[C@]12C=CC(=O)C=C1CC[C@H]1[C@@H]3C[C@@H](O)[C@](O)(C(=O)CO)[C@@]3(C)C[C@H](O)[C@@]12F`, “inactive”.
Turning to `S=P(N1CC1)(N1CC1)N1CC1`, the result was inactive.
`CCCOc1ccc(S(=O)(=O)N2CCN(CC)CC2)cc1-c1nc2c(CC)n(Cc3ccccn3)nc2c(=O)[nH]1`: the outcome was inactive.
The same measure, in the same setting: with `Cc1ccc(S(=O)(=O)NC(=O)NN2CCCCCC2)cc1` the entry was “inactive”.
As to `CC(C)c1nnc2ccc(-c3ocnc3-c3cc(F)ccc3F)cn12`, the AC50 (usually the midpoint of the concentration-response curve, whichever way the signal moves) is 0.356 µM (active).
On the same count and under the same terms, with `CCCCCCCCCCCCCCO` the figure was 33.3 µM (active).
With `OC[C@H]1O[C@@](CO)(O[C@H]2O[C@H](CO)[C@@H](O)[C@H](O)[C@H]2O)[C@@H](O)[C@@H]1O`, the outcome was inactive.
As for `COCc1nnc(-c2ccc[n+]([O-])c2)n1-c1c(Cl)c(Cl)cc2[nH]c(=O)c(=O)[nH]c12`, the outcome was inactive.
Consider `O=C(Cl)C(F)(F)C(F)(F)C(F)(F)C(=O)Cl`, for which the outcome was inactive.
Still for that read-out and setting: with `OC(CCl)CCl` the entry was “inactive”; with `CCn1nc(C)c2c1C(=O)NCC(c1ccc(O)cc1)=N2`, “inactive”.
On the same count and under the same terms, the result for `O=S1(=O)CCCO1` reads “inactive”; that for `c1ccc(C(O[C@@H]2CCCN(CCc3ccc4c(c3)OCO4)C2)c2ccccc2)cc1`, “inactive”; that for `O=S(=O)(O)CCC(F)(F)C(F)(F)C(F)(F)C(F)(F)C(F)(F)C(F)(F)F`, “inactive”.
